Reference: PubChem BioAssay (EPA / NIEHS)
Several values for one entry are separate records, joined by “and”; a condition that tells them apart may be missing. Equal entries are not always repeated. Records with an inconclusive call do not appear. Some structures have more than one record in an assay (separate samples or runs), and their calls can disagree. Activity calls are given as the source filed them. The calls were made as follows, unless noted: active = hit-call score of the fitted dose curve at least 0.9, where 1 is the maximum; inactive = score below 0.9.

Columns and labels:
[1] = CCTE_Shafer_MEA_dev_inter_network_spike_interval_mean: CCTE's Neural Network Formation Assay for Mean Inter-network Spike Interval, Shafer Lab (AID 2284047)
In short: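 Primary rat cortical neurons on PEI-coated 48-well MEAs (16 electrodes/well) were exposed from plating day 0 to DIV 12, with dosing renewed at DIV 5 and 9. Recordings at DIV 5, 7, 9, 12 were collapsed by trapezoidal AUC, loss-of-signal fit vs DMSO.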

[2] = CCTE_Shafer_MEA_dev_network_spike_number: CCTE's Neural Network Formation Assay for Number of Network Spikes, Shafer Lab (AID 2284048);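 also: synchronized bursts across electrodes counted on days 5 7 9 12 and integrated as AUC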;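 as to AC50: fit as a loss of signal meaning fewer network spikes than DMSO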
In short: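 Rat cortical primary cultures on 48-well MEA (16 electrodes/well); continuous exposure DIV 0–12, full medium and treatment exchange DIV 5, 9. Readout: network spike count, AxIS adaptive detection, recordings DIV 5/7/9/12 collapsed to AUC; loss-of-signal fit, DMSO baseline.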

[3] = CCTE_Shafer_MEA_dev_network_spike_peak: CCTE's Neural Network Formation Assay for Mean Number of Electrodes in Network Spike, Shafer Lab (AID 2284049);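 as to AC50: fitted for loss of signal meaning fewer electrodes in network spikes than DMSO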
In short: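 Network-spike peak electrode count from recordings on days 5, 7, 9 and 12 was combined as trapezoidal area under the curve. Rat cortical cultures were treated continuously from plating, with compound renewed at each feed (DIV 5, 9); fits versus DMSO.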

[4] = CCTE_Shafer_MEA_dev_spike_duration_mean: CCTE's Neural Network Formation Assay for Mean Spike Duration, Shafer Lab (AID 2284051);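 also: mean network spike duration pooled as area under curve over DIV 5 to 12 recordings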;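 as to AC50: potency for a decrease in mean network spike duration versus DMSO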
In short: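 Rat cortical primary cultures, 48-well MEA (16 electrodes/well); compound from plating, renewed DIV 5, 9. Network spike duration (AxIS adaptive detector) recorded DIV 5/7/9/12, combined as trapezoidal AUC; loss direction vs DMSO.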

[5] = CCTE_Shafer_MEA_dev_network_spike_duration_std: CCTE's Neural Network Formation Assay for Standard Deviation of Network Spike Duration, Shafer Lab (AID 2284052);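 also: area under curve of spike duration SD across recording days 5 to 12; hits are decreases in network spike duration SD versus DMSO vehicle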
In short: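 Rat cortical cultures, 1.5 x 10^5 cells/well, exposed continuously from plating to DIV 12 with media/compound renewal at DIV 5, 9. Spontaneous activity recorded DIV 5/7/9/12, AxIS adaptive spike detector; AUC across days; negative direction vs DMSO.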

[6] = CCTE_Shafer_MEA_dev_per_network_spike_spike_number_mean: CCTE's Neural Network Formation Assay for Mean Number of Spikes in a Network Spike, Shafer Lab (AID 2284053);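 as to AC50: fitted as decrease in spikes per network spike relative to DMSO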
In short: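 Rat cortical primary cultures on 48-well MEA; compound from day 0, re-dosed with full media change DIV 5, 9. Recorded DIV 5, 7, 9, 12; spikes in 0.05 s window at network-spike peak ÷ total network spikes; AUC; loss vs DMSO.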

[7] = CCTE_Shafer_MEA_dev_LDH: CCTE's Lactate Dehydrogenase Assay for Cytotoxicity in the Neural Network Formation Assay, Shafer Lab (AID 2284068; active = hit-call score of the fitted dose curve at least 0.9, where 1 is the maximum;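 also: exposure for twelve days from plating with re-dosing on DIV 5 and 9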)
In short: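 Rat cortical primary neurons, MEA culture; dosing day 0–12, full medium plus compound exchange DIV 5, 9. Read-out: LDH enzyme activity, spectrophotometric. DMSO = negative control/baseline; signal loss → cytotoxicity.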

[8] = CCTE_Shafer_MEA_dev_mutual_information_norm: CCTE's Neural Network Formation Assay for Mutual Information Normalization, Shafer Lab (AID 2284091);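 as to AC50: mutual information between electrodes summarised as area under curve across four recording days; potency is for a decrease in mutual information relative to DMSO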
In short: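 Neurons from rat cortex were seeded at 1.5 x 10^5 cells/well onto PEI-coated MEAs in a laminin drop, then exposed to compound from day 0 for twelve days. Network recordings on four days gave mutual information, summarised by AUC relative to DMSO.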

[9] = CCTE_Shafer_MEA_dev_correlation_coefficient_mean: CCTE's Neural Network Formation Assay for Mean Correlation Coefficient, Shafer Lab (AID 2284093);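 as to AC50: well mean pairwise spike train correlation integrated as AUC over recording days 5 to 12; potency fitted for loss of correlation relative to DMSO vehicle wells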
In short: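 Rat cortical cultures, 1.5 x 10^5 cells/well, dosed from day 0 for 12 days. Spontaneous spikes recorded DIV 5/7/9/12; electrode-pair correlation coefficients averaged, AUC taken. Fit in loss direction vs DMSO.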

[10] = IUF_NPC1b_proliferation_BrdU_72hr: Leibniz Research Institute for Environmental Medicine (IUF) 72-hour Neural Progenitor Cell Bromodeoxyuridine (BrdU) Proliferation Assay (NPC1b) (AID 2284207)
In short: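 Luminescent BrdU ELISA measured DNA synthesis during the last 16 h of a 72 h exposure of primary human neural progenitor spheres grown with EGF and FGF. Signal was fitted relative to DMSO controls.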

[11] = IUF_NPC1a_proliferation_area_72hr: Leibniz Research Institute for Environmental Medicine (IUF) 72-hour Neural Progenitor Cell Proliferation Area Assay (NPC1a) (AID 2284208)
In short: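 hNPC spheres (human fetal cortex, GW 16-19), one per poly-Hema U-bottom well; EGF+FGF medium; dosed day 0, no re-dosing; 72 h, 37C, 5% CO2; phase-contrast sphere area; DMSO = baseline; minus-GF = positive ctrl.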

[12] = CCTE_Mundy_HCI_Cortical_Synap_Neur_Matur_NeuriteSpotCountPerNeuriteLength: CCTE's Synaptogenesis and Neurite Maturation Assay in rat cortical cells for Neurite Spot Count per Neurite Length, Mundy Lab (AID 2284210)
In short: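 Read-out: synaptophysin puncta counted along MAP2-stained neurites, normalised to neurite length, by automated high-content imaging. Rat cortical cells; AraC DIV 5; chemical dosing DIV 7; termination DIV 12. DMSO baseline.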

DIO2 (gene 1734) = experiment: CCTE_GLTED_hDIO2: CCTE's human Deiodinase 2 (DIO2) Inhibition Assay, Great Lakes Toxicology and Ecology Division (GLTED) Lab (AID 2284050; active = hit-call score of the fitted dose curve at least 0.9, where 1 is the maximum)
In short: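 Iodide released by human deiodinase 2 over 3 h with test chemical, measured spectrophotometrically via Sandell-Kolthoff cerium/arsenic reaction. Run n=3; inhibition referenced to DMSO.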

DIO3 (gene 1735) = experiment: CCTE_GLTED_hDIO3: CCTE's human Deiodinase 3 (DIO3) Inhibition Assay, Great Lakes Toxicology and Ecology Division (GLTED) Lab (AID 2284055; active = hit-call score of the fitted dose curve at least 0.9, where 1 is the maximum;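 also: potency is for inhibition seen as loss of released iodide signal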)
In short: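 Inhibition is read as reduced iodide release, measured spectrophotometrically by the Sandell-Kolthoff cerium/arsenic reaction. Adenovirus-expressed human DIO3 enzyme is exposed to chemical for 3 h, n=3 plates. Iodinated chemicals, nitrite, iron or thiocyanate may interfere.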

[13] = CCTE_Shafer_MEA_acute_AB: CCTE's Alamar Blue Assay for Cytotoxicity in the Neural Acute Assay, Shafer Lab (AID 2284069; active = hit-call score of the fitted dose curve at least 0.9, where 1 is the maximum;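 also: active compounds lower the viability signal compared with DMSO wells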)
In short: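 Read-out: resazurin fluorescence (ex 544, em 590 nm) after CTB reagent at 1:6 dilution in fresh media. Cells: primary rat cortical neuron networks, DIV 13 or 15, chemically exposed on MEA plates; DMSO as negative control/baseline.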

[14] = UKN5_HCS_SBAD2_cell_viability: Viability Assessment in the University of Konstanz (UKN) Leist Lab Neurite Outgrowth Assay in human iPSC-derived immature Dorsal Root Ganglia Neurons (UKN5) (AID 2284056)
In short: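 iPSC-derived immature peripheral neurons (SBAD2) seeded on Matrigel with CHIR99021, SU5402 and DAPT, dosed 1 h later for 24 h. Viability from Hoechst H-33342 and calcein-AM live staining, high-content imaging; bidirectional fit versus DMSO.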

[15] = UKN5_HCS_SBAD2_neurite_outgrowth: University of Konstanz (UKN) Leist Lab Neurite Outgrowth Assay in human iPSC-derived immature Dorsal Root Ganglia Neurons (UKN5) (AID 2284070); conditions: actives raise or lower the signal
In short: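 Neurite area from calcein-AM high-content images after 24 h exposure (staining included), with H-33342 for viability, fitted both directions against DMSO. Cells: thawed immature SBAD2 peripheral neurons, 100.000 cells/cm2, with CHIR99021, SU5402, DAPT; dosing 1 h after seeding.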

[16] = CCTE_Shafer_MEA_acute_LDH: CCTE's Lactate Dehydrogenase Assay for Cytotoxicity in the Neural Acute Assay, Shafer Lab (AID 2284086; active = hit-call score of the fitted dose curve at least 0.9, where 1 is the maximum;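 also: active means LDH release rises above DMSO vehicle level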)
In short: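 LDH released during 40 min compound exposure of primary rat cortical cultures, quantified by absorbance at 490 nm in collected medium. Fitting direction positive versus DMSO vehicle.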

[17] = UKN2_HCS_IMR90_neural_migration: University of Konstanz (UKN) Leist Lab Neural Crest Cell Migration Assay in human induced IMR90 Pluripotent Stem Cells (UKN2) (AID 2284204); conditions: actives raise or lower the signal
In short: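 Stopper-exclusion migration (cMINC), human iPSC-derived neural crest cells; N2-S + EGF/FGF; compound added 24 h post-stopper removal, 24 h exposure. Readout: calcein-AM/Hoechst 30 min, HCS fluorescence imaging; bidirectional fitting, DMSO baseline.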

[18] = UKN4_HCS_LUHMES_neurite_outgrowth: University of Konstanz (UKN) Leist Lab Neurite Outgrowth Assay in human LUHMES cells (UKN4) (AID 2284206); conditions: actives raise or lower the signal
In short: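 After 24 h compound treatment beginning shortly after replating of 2-day-differentiated LUHMES cells, calcein-AM and H-33342 live staining allowed high-content imaging of neurite area and viability. Fitted bidirectionally against DMSO.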

Measured: AC50

CNC(=O)CSP(=S)(OC)OC
inactive: [1] | [2] | [4] | [5] | [6] | [8] | [10] | [11] | [12]
active: [3] 50 µM and 15 µM | [4] 50 µM | [6] 50 µM | [7] 66.6 µM and 24.2 µM | [8] 50 µM | [9] 50 µM and 15 µM

N#Cc1c(Cl)c(Cl)c(Cl)c(C#N)c1Cl
inactive: [13]
active: DIO2 (gene 1734) 5.63 µM | DIO3 (gene 1735) 0.404 µM

CCC(C)(NC(=O)c1cc(Cl)c(C)c(Cl)c1)C(=O)CCl (configuration not stated)
active: DIO2 (gene 1734) 13.2 µM | DIO3 (gene 1735) 41.2 µM

ClC1C(Cl)C(Cl)C(Cl)C(Cl)C1Cl (configuration not stated)
inactive: [1] | [2] | [3] | [4] | [5] | [6] | [14] | [7] | [15] | [16] | [8] | [9] | [17] | [18]

N#CN
inactive: [13] | [16]

O=[N+]([O-])/N=C1\NCCN1Cc1ccc(Cl)nc1
active: [6] 15 µM
inactive: [1] | [2] | [3] | [4] | [5] | [14] | [7] | [15] | [8] | [9] | [17] | [18] | [10] | [11] | [12]

O=C1c2ccccc2C(=O)N1SC(Cl)(Cl)Cl
active: [13] 20 µM
inactive: [16]

O=C(O)CCCOc1ccc(Cl)cc1Cl
inactive: [13] | [16]

O=S1OCC2C(CO1)C1(Cl)C(Cl)=C(Cl)C2(Cl)C1(Cl)Cl (configuration not stated)
active: [2] 5.95 µM | [3] 8.02 µM | [4] 8.4 µM | [6] 8.24 µM | [7] 8.55 µM | [8] 7.83 µM | [9] 8.13 µM | [17] 13.9 µM | [18] 16.3 µM | [12] 22.4 µM
inactive: [1] | [5] | [13] | [16] | [10] | [11]
